# Assay results: PubChem BioAssay
# The source made the active and inactive calls.
# Assay: E. coli growth modulation, two-sided OD650, primary screen, E. coli filamentation project, strain DRC41, 24 h (AID 1093);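 also: MC1000 strain lacking acrAB efflux and sulA so SOS filamentation is blocked; test concentration not given here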
# Conditions: OD650, 24 h, higher = more signal, called active from +8 up or from −8 down
row,SMILES,z-score
1,CCCc1cc2c(n1Cc1ccc(OC)cc1)C(C)C1CN(C(=O)c3ccccc3)C(C)(C(=O)OC)C21 (stereo unspecified),-1.21 (inactive)
2,CC(=O)NCCCC[C@@H]1NC(=O)[C@@H]2C[C@H](C(=O)NCCCC[N+](C)(C)C)[C@H](c3cccc(OCCO)c3)N2C1=O,-0.427 (inactive)
3,[N-]=[N+]=Nc1ccccc1[C@@H]1OC(c2ccc(OCCCO)cc2)=N[C@]1(CCS(=O)(=O)c1ccccc1)C(=O)NCc1ccccc1,0.846 (inactive)
4,CN(C)CCCC[C@@H]1NC(=O)[C@H]2C[C@@H](C(=O)NCCCCCCNC(=O)CS)[C@@H](c3ccc(O)cc3)N2C1=O,0.937 (inactive)
5,COC(=O)[C@@]1(Cc2ccc(OC)cc2)[C@H]2c3cc(C(=O)N4CCCC4)n(Cc4ccc(C)o4)c3C[C@H]2CN1C(=O)c1ccccc1,-0.715 (inactive)
6,O=C1N(Cc2ccccc2)c2ccccc2[C@H]2OC(c3ccc(OCCCO)cc3)=N[C@@]12CCS(=O)(=O)c1ccccc1,-0.81 (inactive)
7,COCCCNC(=O)[C@]1(Cc2ccccc2)N=C(c2ccc(OCCCO)cc2)O[C@@H]1c1ccccc1N=[N+]=[N-],0.49 (inactive)
8,CCCCC(=C=CC[C@H](O)c1cccc(OCCO)c1)C[C@H](O)COCc1ccccc1,0.338 (inactive)
9,COC(=O)c1ccc(OC)c(/C=C\CC(CCc2ccccc2)OC(=O)c2ccncc2)c1 (stereo unspecified),0.162 (inactive)
10,COc1ccc([Si](C)(C)[C@H]2[C@H](CC(=O)N3CCC[C@H]3CO)O[C@@]3(C(=O)N(Cc4ccc(N5C(=O)c6cccc7cccc5c67)cc4)c4ccccc43)[C@@H]2C)cc1,0.965 (inactive)
11,COc1cc(NN2C(C(O)c3ccc(I)cc3)C=CC3C(=O)N(C)C(=O)C32)cc(OC)c1OC (stereo unspecified),0.202 (inactive)
12,C=CCC(OC(C)=O)[C@@H]1[C@@H](N(Cc2ccc(-c3ccccc3)cc2)C(=O)c2cccc3ccccc23)c2cc(OCCCO)ccc2N1C(=O)c1ccc2ccccc2n1 (stereo partly specified),0.488 (inactive)
13,C=CCC(OC(C)=O)[C@@H]1[C@@H](N(Cc2cccc3ccccc23)C(=O)Cc2ccc(F)cc2)c2cc(OCCCO)ccc2N1C(=O)Cc1ccc(OC)cc1 (stereo partly specified),0.802 (inactive)
14,O=C1O[C@H](c2ccccc2)[C@H](c2ccccc2)N2[C@H]1[C@@H](C(=O)N1CCN(c3ncccn3)CC1)[C@]1(C(=O)Nc3ccc(C#CCCO)cc31)[C@H]2c1ccccc1OCCO,0.797 (inactive)
15,COC(=O)[C@@]1(Cc2ccccc2)[C@H]2c3cc(C(=O)N4CCCC4)n(CCO)c3C[C@H]2CN1C(=O)c1ccccc1,-0.237 (inactive)
16,COCCCNC(=O)[C@@]1(Cc2ccccc2I)c2ccccc2C(=O)N(Cc2ccccc2Cl)[C@H]1c1ccc(CO)cc1,-0.162 (inactive)

# Assay: small-molecule microarray binders of probe aLefty2, primary screen, biochemical, biotinylated probe, 635/667 nm fluorescence (AID 1094);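 also: score merges spot fluorescence near 667 nm with spot signal-to-noise ratio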
# Conditions: higher = more signal
row,SMILES,composite z-score
1,COC(=O)[C@@]1(Cc2ccc(OC)cc2)[C@H]2c3cc(C(=O)N(C)C)n(Cc4cc(C)n(C)n4)c3C[C@H]2CN1C(=O)c1ccccc1,0.14
2,O=C(NCc1ccccc1)[C@]1(Cc2ccccc2)N=C(c2ccc(OCCCO)cc2)O[C@@H]1c1ccccc1,0.0609
3,[N-]=[N+]=NCc1ccccc1[C@H]1OC(c2ccc(OCCCO)cc2)=N[C@@]1(Cc1ccccc1N=[N+]=[N-])C(=O)N1CCCCC1,0.352
4,COCCOC(=O)N1C(=O)[C@@]2(c3ccccc31)[C@H](c1ccc(OCCO)cc1)N1[C@H](c3ccccc3)[C@H](c3ccccc3)OC(=O)[C@H]1[C@@H]2C(=O)NC[C@H](O)c1ccccc1,0.187
5,COc1ccc(C(=O)Nc2ccc3c(c2)[C@]2(O[C@@H](CCO)[C@H]([Si](C)(C)c4ccc(OC)cc4)[C@H]2C)C(=O)N3Cc2ccccc2)cc1,-0.175
6,CN(C)C(=O)[C@]1(Cc2ccccc2N=[N+]=[N-])N=C(c2ccc(OCCCO)cc2)O[C@@H]1c1ccccc1CN=[N+]=[N-],0.0262
7,COCCOC(=O)N1C(=O)[C@@]2(c3cc(C#Cc4ccc(OC)cc4)ccc31)[C@H](C(=O)N1CCc3cc(OC)c(OC)cc3C1)[C@H]1C(=O)O[C@H](c3ccccc3)[C@H](c3ccccc3)N1[C@@H]2c1ccc(O)cc1,-0.23
8,COc1ccc(C#Cc2ccc3c(c2)[C@]2(C(=O)N3)[C@H](C(N)=O)[C@H]3C(=O)O[C@H](c4ccccc4)[C@H](c4ccccc4)N3[C@@H]2c2ccc(O)cc2)cc1,-0.0258
9,COc1ccc([Si](C)(C)[C@@H]2[C@@H](CCO)O[C@]3(C(=O)N(Cc4ccccc4)c4ccc(N5C(=O)COc6ccccc65)cc43)[C@H]2C)cc1,-0.0511
10,CC(C)(C)OC(=O)CC[C@@]1(C(=O)N2CCCCC2)N=C(c2ccc(OCCCO)cc2)O[C@@H]1c1ccccc1CN=[N+]=[N-],0.208
11,CC(C)C(CO)N1C(=O)[C@@H]2[C@H]3C(=O)OCC=C[C@H]3OC23C=CCN(CCN2CCOCC2)C(=O)[C@@H]13 (stereo partly specified),-0.25
12,CN1C(=O)C2C=CC(C(O)c3cccc4ccccc34)N(NC(=O)OC(C)(C)C)C2C1=O (stereo unspecified),0.712
13,COCCOC(=O)N1C(=O)[C@@]2(c3cc(C#Cc4ccc(OC)cc4)ccc31)[C@H](C(=O)N1CCc3cc(OC)c(OC)cc3C1)[C@H]1C(=O)O[C@H](c3ccccc3)[C@H](c3ccccc3)N1[C@@H]2c1ccc(OCCO)cc1,-0.104
14,CCOC(=O)C1=CC[C@@H](c2ccccc2)N(S(=O)(=O)c2ccc(C)cc2)[C@H]1C=C(C)C,0.0704
15,C[N+](C)(C)CCCC[C@@H]1NC(=O)[C@H]2C[C@@H](C(=O)NCCCCCCN)[C@@H](c3cccc(OCCO)c3)N2C1=O,1.08
16,COC(=O)C(CC#Cc1ccc2c(c1)[C@]1(C(=O)N2)[C@H](c2ccc(O)cc2)N2[C@H](c3ccccc3)[C@H](c3ccccc3)OC(=O)[C@H]2[C@@H]1C(N)=O)C(=O)OC,-0.189
17,CCOc1cc(C(O)C2C=CC3C(=O)NC(=O)C3N2Nc2ccccn2)ccc1O (stereo unspecified),-0.0708
18,C[N+](C)(C)CCCCCCNC(=O)[C@@H]1C[C@@H]2C(=O)NCC(=O)N2[C@@H]1c1cccc(OCCO)c1,-0.207

row,SMILES,composite z-score
1,O=C1c2ccccc2C(=O)C2CC([C@H]3Oc4ccccc4S(=O)(=O)N4CCC[C@@H]34)=CCC12 (stereo partly specified),-0.116
2,CCCc1cc2c(n1Cc1ccc(OC)cc1)C(C)C1CN(C(=O)c3ccccc3)C(C)(C(=O)OC)C21 (stereo unspecified),0.8
3,CC(=O)NCCCC[C@@H]1NC(=O)[C@@H]2C[C@H](C(=O)NCCCC[N+](C)(C)C)[C@H](c3cccc(OCCO)c3)N2C1=O,0.127
4,[N-]=[N+]=Nc1ccccc1[C@@H]1OC(c2ccc(OCCCO)cc2)=N[C@]1(CCS(=O)(=O)c1ccccc1)C(=O)NCc1ccccc1,0.813
5,CN(C)CCCC[C@@H]1NC(=O)[C@H]2C[C@@H](C(=O)NCCCCCCNC(=O)CS)[C@@H](c3ccc(O)cc3)N2C1=O,-0.0785
6,COC(=O)[C@@]1(Cc2ccc(OC)cc2)[C@H]2c3cc(C(=O)N4CCCC4)n(Cc4ccc(C)o4)c3C[C@H]2CN1C(=O)c1ccccc1,0.292
7,O=C1N(Cc2ccccc2)c2ccccc2[C@H]2OC(c3ccc(OCCCO)cc3)=N[C@@]12CCS(=O)(=O)c1ccccc1,0.0137
8,COCCCNC(=O)[C@]1(Cc2ccccc2)N=C(c2ccc(OCCCO)cc2)O[C@@H]1c1ccccc1N=[N+]=[N-],-0.02
9,CCCCC(=C=CC[C@H](O)c1cccc(OCCO)c1)C[C@H](O)COCc1ccccc1,-0.195
10,COC(=O)c1ccc(OC)c(/C=C\CC(CCc2ccccc2)OC(=O)c2ccncc2)c1 (stereo unspecified),0.0224
11,COc1ccc([Si](C)(C)[C@H]2[C@H](CC(=O)N3CCC[C@H]3CO)O[C@@]3(C(=O)N(Cc4ccc(N5C(=O)c6cccc7cccc5c67)cc4)c4ccccc43)[C@@H]2C)cc1,-0.057
12,COc1cc(NN2C(C(O)c3ccc(I)cc3)C=CC3C(=O)N(C)C(=O)C32)cc(OC)c1OC (stereo unspecified),0.0283
13,C=CCC(OC(C)=O)[C@@H]1[C@@H](N(Cc2ccc(-c3ccccc3)cc2)C(=O)c2cccc3ccccc23)c2cc(OCCCO)ccc2N1C(=O)c1ccc2ccccc2n1 (stereo partly specified),0.0469
14,C=CCC(OC(C)=O)[C@@H]1[C@@H](N(Cc2cccc3ccccc23)C(=O)Cc2ccc(F)cc2)c2cc(OCCCO)ccc2N1C(=O)Cc1ccc(OC)cc1 (stereo partly specified),-0.0137
15,O=C1O[C@H](c2ccccc2)[C@H](c2ccccc2)N2[C@H]1[C@@H](C(=O)N1CCN(c3ncccn3)CC1)[C@]1(C(=O)Nc3ccc(C#CCCO)cc31)[C@H]2c1ccccc1OCCO,-0.166
16,COC(=O)[C@@]1(Cc2ccccc2)[C@H]2c3cc(C(=O)N4CCCC4)n(CCO)c3C[C@H]2CN1C(=O)c1ccccc1,1.35
17,COCCCNC(=O)[C@@]1(Cc2ccccc2I)c2ccccc2C(=O)N(Cc2ccccc2Cl)[C@H]1c1ccc(CO)cc1,0.0842
